# Data published in paper PMC12820563, “FoxP3 forms a head-to-head dimer in vivo and stabilizes its multimerization on adjacent microsatellites”.
# The full ranking holds about 16,000 sequences; the median of “rpm ratio (pull-down/input)” is about 0.5, and the highest 2% start at about 5.5. The sample holds the highest values, similar sequences and a random draw of the others, so the mix is not that of the screen.
# Biological target: T1, MBP-FoxP3dN (Mus musculus, UniProt Q99JB6 188-423)
# T1 sequence: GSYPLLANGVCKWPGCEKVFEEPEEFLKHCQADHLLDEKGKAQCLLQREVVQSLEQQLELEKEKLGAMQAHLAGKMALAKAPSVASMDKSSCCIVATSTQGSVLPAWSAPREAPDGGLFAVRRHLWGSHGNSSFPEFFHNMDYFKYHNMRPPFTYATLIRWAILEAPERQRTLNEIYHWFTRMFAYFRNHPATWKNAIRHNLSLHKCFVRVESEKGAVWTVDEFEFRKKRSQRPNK
# Test: PD-seq (MBP pull-down with sequencing); 20 mM Tris-HCl pH 7.5, 100 mM NaCl, 1.5 mM MgCl2, 0.4 uM protein, 0.1 uM dsDNA library, 30 min, room temperature, amylose pull-down; high values mean tight binding
# Settings: protein: recombinant; tags: His6-MBP; chain copies: 2; dsDNA, one strand shown
# Procedure, shortened: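 His6-MBP-tagged mouse FoxP3 or FoxP1 fragment lacking the N-terminus, expressed in E. coli, was mixed at 0.4 µM with 0.1 µM Klenow-filled double-stranded degenerate DNA library. Incubation was 30 min at room temperature in Tris pH 7.5 buffer with NaCl and MgCl2. Complexes were caught on amylose resin and washed three times; DNA was released with proteinase K, PCR-barcoded and Illumina-sequenced. Binding is reads-per-million enrichment, pull-down over input, with replicates pooled.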
row,Sequence,binding signal
1,GATGATTGTTCTCCCAGCTGATGAATTTCCCGCATCGAGTAAACAAATTTTCCTAATCTTTCTGTTCAAGCGCCATCTAC,0.913 RPM ratio (pull-down/input)
2,GATGATTGTTCTCCCAGCTGATGAATTTTTACGATCGAGTAAACAAATTTTCCTAATCTTTCTGTTCAAGCGCCATCTAC,0.226 RPM ratio (pull-down/input)
3,GATGATTGTTCTCCCAGCTGATGAATTCAGCAAATCGAGTAAACAAATTTTCCTAATCTTTCTGTTCAAGCGCCATCTAC,0.539 RPM ratio (pull-down/input)
4,GATGATTGTTCTCCCAGCTGATGAATTGCGAGGGTCGAGTAAACAAATTTTCCTAATCTTTCTGTTCAAGCGCCATCTAC,0.611 RPM ratio (pull-down/input)
5,GATGATTGTTCTCCCAGCTGATGAATTATTTTTGTCGAGTAAACAAATTTTCCTAATCTTTCTGTTCAAGCGCCATCTAC,0.947 RPM ratio (pull-down/input)
6,GATGATTGTTCTCCCAGCTGATGAATTCTCCATGTCGAGTAAACAAATTTTCCTAATCTTTCTGTTCAAGCGCCATCTAC,0.249 RPM ratio (pull-down/input)
7,GATGATTGTTCTCCCAGCTGATGAATTCTATGTGTCGAGTAAACAAATTTTCCTAATCTTTCTGTTCAAGCGCCATCTAC,1.96 RPM ratio (pull-down/input)
8,GATGATTGTTCTCCCAGCTGATGAATTCTTGCTGTCGAGTAAACAAATTTTCCTAATCTTTCTGTTCAAGCGCCATCTAC,0.508 RPM ratio (pull-down/input)
9,GATGATTGTTCTCCCAGCTGATGAATTACAAGCTTCGAGTAAACAAATTTTCCTAATCTTTCTGTTCAAGCGCCATCTAC,0.518 RPM ratio (pull-down/input)
10,GATGATTGTTCTCCCAGCTGATGAATTAACATAATCGAGTAAACAAATTTTCCTAATCTTTCTGTTCAAGCGCCATCTAC,0.409 RPM ratio (pull-down/input)
11,GATGATTGTTCTCCCAGCTGATGAATTCACTAAATCGAGTAAACAAATTTTCCTAATCTTTCTGTTCAAGCGCCATCTAC,0.211 RPM ratio (pull-down/input)
12,GATGATTGTTCTCCCAGCTGATGAATTCTTTAGTTCGAGTAAACAAATTTTCCTAATCTTTCTGTTCAAGCGCCATCTAC,0.297 RPM ratio (pull-down/input)
13,GATGATTGTTCTCCCAGCTGATGAATTTGTTTACTCGAGTAAACAAATTTTCCTAATCTTTCTGTTCAAGCGCCATCTAC,6.49 RPM ratio (pull-down/input)
14,GATGATTGTTCTCCCAGCTGATGAATTGGATCCGTCGAGTAAACAAATTTTCCTAATCTTTCTGTTCAAGCGCCATCTAC,0.219 RPM ratio (pull-down/input)
15,GATGATTGTTCTCCCAGCTGATGAATTTGGTTAATCGAGTAAACAAATTTTCCTAATCTTTCTGTTCAAGCGCCATCTAC,0.489 RPM ratio (pull-down/input)
16,GATGATTGTTCTCCCAGCTGATGAATTTCTATGCTCGAGTAAACAAATTTTCCTAATCTTTCTGTTCAAGCGCCATCTAC,0.385 RPM ratio (pull-down/input)
17,GATGATTGTTCTCCCAGCTGATGAATTATGAAACTCGAGTAAACAAATTTTCCTAATCTTTCTGTTCAAGCGCCATCTAC,0.828 RPM ratio (pull-down/input)
18,GATGATTGTTCTCCCAGCTGATGAATTGCGCCTCTCGAGTAAACAAATTTTCCTAATCTTTCTGTTCAAGCGCCATCTAC,7.17 RPM ratio (pull-down/input)
19,GATGATTGTTCTCCCAGCTGATGAATTCTGCAACTCGAGTAAACAAATTTTCCTAATCTTTCTGTTCAAGCGCCATCTAC,5.96 RPM ratio (pull-down/input)
20,GATGATTGTTCTCCCAGCTGATGAATTGGCATTCTCGAGTAAACAAATTTTCCTAATCTTTCTGTTCAAGCGCCATCTAC,3.49 RPM ratio (pull-down/input)
21,GATGATTGTTCTCCCAGCTGATGAATTTGTTTTCTCGAGTAAACAAATTTTCCTAATCTTTCTGTTCAAGCGCCATCTAC,7.21 RPM ratio (pull-down/input)

row,Sequence,binding signal
1,GATGATTGTTCTCCCAGCTGATGAATTATTGCATTCGAGTAAACAAATTTTCCTAATCTTTCTGTTCAAGCGCCATCTAC,7.31 RPM ratio (pull-down/input)
2,GATGATTGTTCTCCCAGCTGATGAATTTTGCCCTTCGAGTAAACAAATTTTCCTAATCTTTCTGTTCAAGCGCCATCTAC,1.57 RPM ratio (pull-down/input)
3,GATGATTGTTCTCCCAGCTGATGAATTTACGCACTCGAGTAAACAAATTTTCCTAATCTTTCTGTTCAAGCGCCATCTAC,0.784 RPM ratio (pull-down/input)
4,GATGATTGTTCTCCCAGCTGATGAATTTGCAGCATCGAGTAAACAAATTTTCCTAATCTTTCTGTTCAAGCGCCATCTAC,1.6 RPM ratio (pull-down/input)
5,GATGATTGTTCTCCCAGCTGATGAATTTAGCAGCTCGAGTAAACAAATTTTCCTAATCTTTCTGTTCAAGCGCCATCTAC,1.72 RPM ratio (pull-down/input)
6,GATGATTGTTCTCCCAGCTGATGAATTTCTTTATTCGAGTAAACAAATTTTCCTAATCTTTCTGTTCAAGCGCCATCTAC,1.53 RPM ratio (pull-down/input)
7,GATGATTGTTCTCCCAGCTGATGAATTTTTATTGTCGAGTAAACAAATTTTCCTAATCTTTCTGTTCAAGCGCCATCTAC,0.972 RPM ratio (pull-down/input)
8,GATGATTGTTCTCCCAGCTGATGAATTGGGTGGATCGAGTAAACAAATTTTCCTAATCTTTCTGTTCAAGCGCCATCTAC,0.423 RPM ratio (pull-down/input)
9,GATGATTGTTCTCCCAGCTGATGAATTTTATTACTCGAGTAAACAAATTTTCCTAATCTTTCTGTTCAAGCGCCATCTAC,1.04 RPM ratio (pull-down/input)
10,GATGATTGTTCTCCCAGCTGATGAATTCTTACGCTCGAGTAAACAAATTTTCCTAATCTTTCTGTTCAAGCGCCATCTAC,0.256 RPM ratio (pull-down/input)
11,GATGATTGTTCTCCCAGCTGATGAATTAGGCTGATCGAGTAAACAAATTTTCCTAATCTTTCTGTTCAAGCGCCATCTAC,0.537 RPM ratio (pull-down/input)
12,GATGATTGTTCTCCCAGCTGATGAATTCAGTAGATCGAGTAAACAAATTTTCCTAATCTTTCTGTTCAAGCGCCATCTAC,0.408 RPM ratio (pull-down/input)
13,GATGATTGTTCTCCCAGCTGATGAATTAGTCTTATCGAGTAAACAAATTTTCCTAATCTTTCTGTTCAAGCGCCATCTAC,0.725 RPM ratio (pull-down/input)
14,GATGATTGTTCTCCCAGCTGATGAATTTCGCAAATCGAGTAAACAAATTTTCCTAATCTTTCTGTTCAAGCGCCATCTAC,0.634 RPM ratio (pull-down/input)
15,GATGATTGTTCTCCCAGCTGATGAATTGTCTGTGTCGAGTAAACAAATTTTCCTAATCTTTCTGTTCAAGCGCCATCTAC,0.563 RPM ratio (pull-down/input)
16,GATGATTGTTCTCCCAGCTGATGAATTCTACAACTCGAGTAAACAAATTTTCCTAATCTTTCTGTTCAAGCGCCATCTAC,0.303 RPM ratio (pull-down/input)
17,GATGATTGTTCTCCCAGCTGATGAATTTTCTGTGTCGAGTAAACAAATTTTCCTAATCTTTCTGTTCAAGCGCCATCTAC,0.415 RPM ratio (pull-down/input)
18,GATGATTGTTCTCCCAGCTGATGAATTTATGCGGTCGAGTAAACAAATTTTCCTAATCTTTCTGTTCAAGCGCCATCTAC,1.09 RPM ratio (pull-down/input)
19,GATGATTGTTCTCCCAGCTGATGAATTTGTTGATTCGAGTAAACAAATTTTCCTAATCTTTCTGTTCAAGCGCCATCTAC,7.3 RPM ratio (pull-down/input)
20,GATGATTGTTCTCCCAGCTGATGAATTGTTTGTCTCGAGTAAACAAATTTTCCTAATCTTTCTGTTCAAGCGCCATCTAC,7.63 RPM ratio (pull-down/input)
